Sampled rows, rich in hits. Any-hit rate of the full collection: about 3.3%.
Mcl-1 Bim block: human Bim-Mcl-1 interaction inhibition; 190,000 tested, 0.1% active; Bead-based flow cytometry, Bim peptide-Mcl-1 binding; Q07820; AID 1009; inhibition, % at 10 µM; in the data active = inhibition above about 40%;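 note: 0% = no compound tracer wells and 100% = peptide blocker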
eIF4E 4G PPI: blocks eIF4E binding to eIF4G. P63073+Q04637. 220,000 tested, 0.37% active. inhibition, % at 21.7 µM. TR-FRET eIF4E-eIF4GI(517-606) binding, 2 h. AID 782;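 note: 0% = full FRET control wells and 100% = background wells lacking eIF4GI fragment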
NCF1 inh: p47phox (human) inhibition | P14598 | p47phox/p22phox peptide binding, fluorescence polarization, 2 h | inhibition, % at 24.7 µM | 220,000 tested, 0.53% active;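 note: 0% = p47phox with labelled peptide and 100% = labelled peptide alone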
Target sequence (P14598 whole entry, looked up): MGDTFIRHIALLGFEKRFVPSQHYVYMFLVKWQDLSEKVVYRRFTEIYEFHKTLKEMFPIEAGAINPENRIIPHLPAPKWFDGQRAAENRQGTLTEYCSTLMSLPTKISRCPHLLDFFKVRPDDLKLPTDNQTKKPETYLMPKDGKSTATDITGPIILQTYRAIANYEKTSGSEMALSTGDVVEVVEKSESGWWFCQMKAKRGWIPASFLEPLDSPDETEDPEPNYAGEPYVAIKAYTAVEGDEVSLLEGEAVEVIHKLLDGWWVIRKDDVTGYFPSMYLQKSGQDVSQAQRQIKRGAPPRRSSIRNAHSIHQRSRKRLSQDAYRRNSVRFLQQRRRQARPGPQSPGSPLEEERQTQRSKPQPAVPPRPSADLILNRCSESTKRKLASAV
Mcl1 Noxa PPI: Mcl-1/Noxa interaction inhibition; Q07820; TR-FRET Mcl-1/Noxa peptide binding, 2 h; inhibition, % at 21.7 µM; 220,000 tested, 1.5% active; AID 1022;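 active = compounds that cut the protein-peptide binding signal by more than 50% relative to plate controls in a single-dose test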;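 note: His-tagged Mcl-1 with rhodamine Noxa BH3 peptide and terbium anti-His antibody; 0% = Mcl-1 plus Noxa peptide wells and 100% = peptide-only wells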
Mcl1 Bid PPI: disrupts binding of human Mcl-1 to Bid peptide; Q07820; TR-FRET Mcl-1/Bid-Dy647 peptide binding, 1536-well; inhibition, % at 21.7 µM; 220,000 tested, 0.97% active; AID 1021;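 active = compounds that cut the binding signal by more than half at the single screening dose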;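 note: His-tagged Mcl-1 with europium anti-His antibody binding Bid BH3 peptide; 0% = Mcl-1 plus peptide wells and 100% = peptide-only wells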
14-3-3 Bad inh: disrupts binding of bovine 14-3-3 zeta to phospho-Bad peptide; P63103; TR-FRET 14-3-3zeta/Dy647-pBad peptide displacement, 1 h; inhibition, % at 21.7 µM; 220,000 tested, 0.71% active;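 active = inhibition above about 70%, limit read from the data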;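 note: 0% = full 14-3-3 plus peptide FRET controls and 100% = background without 14-3-3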
Target sequence (P63103 whole entry, looked up): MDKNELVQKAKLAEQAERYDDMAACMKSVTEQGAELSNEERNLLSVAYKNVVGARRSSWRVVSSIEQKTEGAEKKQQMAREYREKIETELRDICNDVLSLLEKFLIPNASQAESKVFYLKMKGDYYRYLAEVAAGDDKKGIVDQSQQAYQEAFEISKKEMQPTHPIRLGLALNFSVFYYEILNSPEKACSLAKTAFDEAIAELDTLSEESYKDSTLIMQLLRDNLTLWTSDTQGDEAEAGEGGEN
* hit, by the source's call; . = no result shown; [ ] = another dose, or the depositor's remark.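 Rule for the calls, unless noted: active = inhibition above about 30% (limit read from the data); inactive = the rest.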

SMILES	Mcl-1 Bim block	eIF4E 4G PPI	NCF1 inh	Mcl1 Noxa PPI	Mcl1 Bid PPI	14-3-3 Bad inh
CSc1nc(N)c(C(=O)Nc2ccc([N+](=O)[O-])cc2)s1	.	-6.8	-22.7	33.1	-59.1	-1.1
CC1CCc2c(sc3ncn(N)c(=N)c23)C1 (centres undefined)	.	1.2	1.3	6.6	2.7	-1.7
O=C(NC(=S)Nc1ccc2c(c1)OCCO2)c1ccccc1F	-3.0	2.7	6.2	33.1	67.8*	-2.3
CN(C)c1ccc(C(c2ccc(N(C)C)cc2)c2ccc([N+](=O)[O-])cc2)cc1	.	5.6	37.5*	15.4	-45.6	-1.5
CCn1c(SCC(=O)N/N=C/C=C/c2ccco2)nnc1-c1ccccc1	1.0	3.8	-0.5	6.0	-37.2	3.3
COc1cc2nc(CN3CCN(C(c4ccccc4)c4ccccc4)CC3)[nH]c(=O)c2cc1OC	.	-0.5	63.0*	-22.6	-53.1	4.0
Cc1c(NC(=O)C(C)OC(=O)c2ccc([N+](=O)[O-])s2)c(=O)n(-c2ccccc2)n1C (centres undefined)	-1.0	6.9	-2.5	-23.8	-6.7	4.7
COc1ccc2c(c1)c(=O)oc1cc(OCC(=O)N3CCc4ccccc4C3)ccc12	-5.0	12.9	-9.9	58.0*	52.9*	17.6
CC(=O)Nc1ccc(N=Cc2c(O)c(C(=O)Nc3ccccc3)cc3ccccc23)cc1	-2.0	30.0*	-228.8	84.4*	70.6*	49.2
CN1CCN(c2ccc(S(=O)(=O)N3CCCCC3)cc2NC(=O)c2ccc(C#N)cc2)CC1	-31.0	21.4	-8.3	9.1	-39.1	5.3
C=CCNCCOCCOc1ccc(Cl)cc1C(C)(C)C	-2.0	3.1	-1.9	22.5	57.8*	51.8
COc1ccc(CNC(=O)c2n[nH]c3ccccc23)cc1OC	0.0	-0.2	7.3	5.2	55.2*	3.7
CC(NC(=O)CNC(=O)C1O[C@@H]2OC(C)(C)O[C@@H]2[C@H]2OC(C)(C)O[C@@H]12)C(=O)O (some centres undefined)	-30.0	5.3	0.0	1.9	-73.2	-6.1
O=C(Nc1nc(-c2ccccn2)cs1)C1CC(=O)N(c2ccc3c(c2)OCCO3)C1 (centres undefined)	0.0	17.9	-3.9	70.7*	-94.4	-12.9
CC(=O)Nc1ccc(Cc2nc3c([nH]2)c(=O)n(C)c(=O)n3C)cc1	.	-7.0	2.1	-2.3	-11.8	-3.7
O=C(O)c1cc(N2N=C(C(F)(F)F)/C(=C/C=C/c3ccco3)C2=O)ccc1Cl	-4.0	20.0	-33.7	105.5*	86.4*	27.3
S=C(NCc1ccco1)N1CCN(c2ccccc2Cl)CC1	2.0	-0.9	1.2	7.3	-19.3	-6.5
Cc1ccc(S(=O)(=O)CC(N)=O)cc1	-2.0	-9.0	-3.8	-5.7	0.9	1.1
COc1cc(/C=N/Nc2ccc(C(F)(F)F)cn2)cc(OC)c1O	0.0	3.2	-39.4	56.8*	-19.0	-6.5
c1ccc2[nH]c(SCc3cn4cccnc4n3)nc2c1	-7.0	-0.1	-2.9	10.8	-9.7	1.5
CCOc1ccccc1NC(=S)N1CCC(NC(=O)C(C)(C)C)CC1	1.0	0.7	0.8	10.1	-10.8	3.2
Cc1ccc2[nH]c3c(c2c1)CCN1C(=O)OC(C)(C)C31C (centres undefined)	-1.0	-6.3	-12.2	67.9*	-18.6	-6.2
Oc1c(N=Nc2ccccn2)ccc2ccccc12	7.0	0.6	62.4*	.	-80.2	-15.3
Cc1cc(C)n2nc(C(=O)NC3CCCc4ccccc43)nc2n1 (centres undefined)	-5.0	1.9	-4.2	5.2	-24.4	-11.1
N#C/C(=C(O)\C=C\c1ccccc1)c1nc2ccccc2[nH]1	.	-12.4	8.9	67.3*	49.9	25.6
SMILES	Mcl-1 Bim block	eIF4E 4G PPI	NCF1 inh	Mcl1 Noxa PPI	Mcl1 Bid PPI	14-3-3 Bad inh
CCN(CC(=O)Nc1cc(C)nn1-c1nc(C)cc(C)n1)Cc1ccccc1	-5.0	1.2	-4.7	18.1	9.3	-4.5
O=C(Cc1ccccc1)NNC(=O)c1cnccn1	0.0	-4.9	-11.2	-23.4	-54.0	4.8
O=C(NNc1c2ccccc2nc2ccccc12)c1ccccc1O	-18.0	13.7	25.2	63.6*	22.9	2.9
CN(C)S(=O)(=O)c1cccc(NC(=O)COC(=O)c2cc3ccccc3oc2=O)c1	.	16.6	-4.5	23.7	80.3*	26.0
COc1ccc(Cn2c(SCc3ccc(C)cc3)nc3cc(OC)c(OC)cc3c2=N)cc1Cl	-2.0	1.1	35.0*	-3.5	15.2	5.5
Cc1ccc(-c2nn(-c3ccccc3)cc2/C=C2\SC(=S)N(CC(=O)O)C2=O)cc1	.	10.2	-32.2	88.1*	35.5	10.6
C=CCn1c(SCc2ccc([N+](=O)[O-])cc2)nnc1C(C)NC(=O)c1ccccc1 (centres undefined)	0.0	7.5	0.0	14.7	93.6*	-7.2
CNc1sc(C(=O)c2ccccc2F)c(N)c1-c1nc2ccccc2s1	0.0	-4.4	-7.1	85.9*	-33.2	5.4
CN(C)c1cc[n+](CC(=O)N2CCCc3ccccc32)cc1	2.0	0.2	-8.5	1.0	-38.4	-0.8
Cc1cccc(NS(=O)(=O)c2cc(NC(=O)CC(=O)c3ccc([N+](=O)[O-])cc3)ccc2C)c1	2.0	-0.5	35.3*	11.8	-2.9	-28.8
COc1ccccc1N1CCN(C(=O)c2ccc3nc(-c4ccco4)c(-c4ccco4)nc3c2)CC1	-5.0	7.4	-7.7	63.1*	-44.8	-8.7
CN(C)/C=N/c1c(C#N)cnn1-c1ccccc1	0.0	5.2	-9.2	-0.9	-13.1	-11.0
NC1=NC(=O)/C(=C/c2cccs2)S1	-1.0	-2.6	-32.5	-3.9	-13.9	-2.5
CSc1nc(C)cc(C)c1C#N	0.0	.	.	.	.	.
CCOC(=O)C1(Cc2cccc(F)c2)CCN(Cc2cnn(CC)c2C)CC1	-3.0	-4.0	1.2	8.4	-0.7	-3.6
COc1cc(/C=N/NC(=O)c2ccc([N+](=O)[O-])cc2Cl)cc(Br)c1O	9.0	16.8	-2.1	82.4*	-42.4	6.3
CCC/C(C)=N/NC(=O)c1ccccc1O	0.0	8.2	-4.5	22.8	-30.6	-9.3
Cc1ccc(C2=NN=C(NC(=O)CSc3nnc4c5ccccc5n(C)c4n3)SC2)cc1	-1.0	2.8	14.2	63.5*	-3.2	4.4
Cn1c(C(=O)NCc2ccccc2)cc2oc3ccccc3c21	4.0	-2.4	31.3*	-8.3	-22.4	-8.3
CN(Cc1nc(-c2cccs2)no1)CC1(N2CCOCC2)CCCCC1	-2.0	-1.5	-0.6	3.4	-14.2	-5.7
COc1cccc(-c2nc(Oc3cccc(C)c3C)c3ccccc3n2)c1O	-4.0	-2.0	15.2	19.9	51.8*	-0.1
Cc1c(NC(=O)C(C)OC(=O)c2c3c(nc4ccccc24)CCC3)c(=O)n(-c2ccccc2)n1C (centres undefined)	-5.0	3.2	-5.0	54.1*	-19.0	-5.2
Cc1ccccc1N1CCN(Cc2c[nH]c3ccccc23)CC1	-134.0	-6.1	-6.1	5.1	13.6	70.5*
CSCC[C@@H](Nc1nc(-c2ccccc2)nc2c1oc1ccccc12)C(=O)O	-2.0	-4.0	-3.7	26.5	60.4*	1.6
COc1ccc(-n2c(=O)c3c4c(sc3n3c(=S)[nH]nc23)COC(C(C)C)C4)cc1 (centres undefined)	.	3.2	-14.8	8.8	-39.0	0.0

Screening data as filed in PubChem.
